Screening results from PubChem BioAssay.
Pol beta inh: blocks human DNA polymerase beta activity; P06746; Pol beta primer extension/strand displacement, fluorescence kinetic; Potency, µM (series often up to 114 µM), for the others: at the highest dose activity change, negative = inhibition, most hits filed as inhibitors; 1.3% of 340,000 active; further: on the % scale 0 is the no-effect control and ±100 the full control effect
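Reaction started by 50 nM substrate onto compound-treated Pol beta (10 nM, 15 min preincubation, room temperature); plates read at 0 min and 10 min. Normalized concentration-effect data fitted by four-parameter Hill equation.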
Pol eta inh-1: blocks human DNA polymerase eta activity | 1.2% of 390,000 active | Potency, µM (titrated, usually from 114 µM), for the others: top-dose activity change, negative = inhibition, hits mostly inhibitors | AID 588591 | recombinant Pol eta, fluorescent DNA replication assay | Q9Y253; further: on the % scale 0 is the no-effect control and ±100 the full control effect
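Pol eta at 10 nM preincubated with compounds 15 min at room temperature; reaction started with fluorescent substrate (50 nM final) and read kinetically at 0 and 10 min.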
Pol kappa inh-1: blocks human DNA polymerase kappa activity | Q9UBT6 | purified Pol kappa, fluorescent DNA synthesis assay, 10 min | Potency, µM (top dose mostly 107 µM), inactives show at the top dose activity, negative = inhibition, most hits filed as inhibitors | 0.53% of 400,000 active | AID 588579; further: on the % scale 0 is the no-effect control and ±100 the full control effect
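Here, compound and 10 nM enzyme are combined for 15 min at room temperature; adding 50 nM substrate (final) starts DNA synthesis, tracked by fluorescence at 0 and 10 min against buffer-only wells.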
POLI inh: DNA polymerase iota (human) inhibition. 1% of 390,000 active. Potency, µM (titrated, usually from 115 µM), inactives show at the top dose activity, negative = inhibition, usual class: inhibitors. AID 588590. Pol iota fluorescent replication assay, 10 min
Target sequence (Q9UNA4 whole entry, looked up): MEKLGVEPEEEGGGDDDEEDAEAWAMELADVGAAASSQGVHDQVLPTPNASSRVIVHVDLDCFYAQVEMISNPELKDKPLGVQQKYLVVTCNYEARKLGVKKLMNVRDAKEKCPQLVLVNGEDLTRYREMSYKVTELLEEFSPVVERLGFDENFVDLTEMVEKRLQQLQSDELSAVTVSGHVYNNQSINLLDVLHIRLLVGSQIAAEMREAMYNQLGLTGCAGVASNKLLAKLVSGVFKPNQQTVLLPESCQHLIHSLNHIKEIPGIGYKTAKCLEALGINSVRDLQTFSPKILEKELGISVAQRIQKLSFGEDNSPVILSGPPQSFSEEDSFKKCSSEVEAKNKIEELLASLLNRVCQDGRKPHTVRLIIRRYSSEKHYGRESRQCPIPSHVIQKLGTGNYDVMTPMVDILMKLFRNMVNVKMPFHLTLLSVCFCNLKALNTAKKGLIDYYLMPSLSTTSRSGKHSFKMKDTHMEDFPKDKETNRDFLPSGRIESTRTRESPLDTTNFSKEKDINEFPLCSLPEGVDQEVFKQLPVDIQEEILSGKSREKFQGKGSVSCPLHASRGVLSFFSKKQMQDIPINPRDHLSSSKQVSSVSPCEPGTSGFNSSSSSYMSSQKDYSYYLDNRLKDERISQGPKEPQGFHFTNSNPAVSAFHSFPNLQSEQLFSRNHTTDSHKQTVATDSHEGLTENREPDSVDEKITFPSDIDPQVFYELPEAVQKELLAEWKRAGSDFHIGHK
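Fluorescent replication assay read twice, at 0 min and 10 min after adding 50 nM (final) substrate. Enzyme (10 nM) and compounds were first incubated 15 min at room temperature; enzyme-free buffer wells were negative controls.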
WRN helicase inh-1: WRN helicase (human) inhibition; 0.46% of 360,000 active; Potency, µM (highest dose often 114 µM), for the others: at the highest dose activity change, negative = inhibition, hits mostly inhibitors; WRN helicase unwinding, fluorescent forked duplex, kinetic; Q14191; further: on the % scale 0 is the no-effect control and ±100 the full control effect; nearly all actives have a fitted effect of over 55% in size
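Enzyme (20 nM final) and test compound sit together 15 min at room temperature before substrate addition. Substrate is a single-forked duplex oligonucleotide (100 nM) labelled with fluorophore and quencher, with 2 mM ATP; helicase unwinding raises red fluorescence, read kinetically.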
FEN1 inh-1: blocks human flap endonuclease 1; P39748; Recombinant FEN1 flap cleavage, fluorescence, 15 min; Potency, µM (doses to about 114 µM), inactives show at the highest dose activity change, negative = inhibition, most hits filed as inhibitors; 0.35% of 390,000 active; AID 588795; further: on the % scale 0 is the no-effect control and ±100 the full control effect; nearly all actives have a fitted effect of over 65% in size
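Potency values derive from four-parameter Hill fits of normalized qHTS data. The reaction used 10 nM FEN1 preincubated 15 min at room temperature with compound, then 50 nM DNA substrate, read at 0 and 15 min.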
TbPGK inh: validation of Trypanosoma brucei phosphoglycerate kinase inhibitors; shares compounds with Pol kappa inh-1; TbPGK coupled GAPDH assay, Kinase-Glo luminescence; 79% of 500 active; Potency, µM (top dose mostly 57.5 µM), inactives show at the top dose activity change, negative = inhibition, hits mostly inhibitors; further: on the % scale 0 is the no-effect control and ±100 the full control effect; nearly all actives have a fitted effect of over 65% in size
POLI cherry-pick: Inhibitors of human DNA polymerase iota, confirmation | shares compounds with Pol kappa inh-1 | Pol iota primer extension, TAMRA/BHQ fluorescence | Potency, µM, hits mostly inhibitors | 77% of 1,500 active | AID 720496
Pol kappa inh-2: Pol kappa (human) inhibition, cherry-pick confirmation; 76% of 920 active; purified Pol-kappa, fluorescent strand-displacement substrate; Potency, µM, actives largely listed as inhibitors; shares compounds with Pol eta inh-1
Pol eta inh-2: confirmation of human DNA polymerase eta inhibitors; shares compounds with Pol eta inh-1; Pol eta primer extension, TAMRA/BHQ fluorescence, 10 min; Potency, µM, actives largely listed as inhibitors; 64% of 2,600 active; AID 720502
FEN1 inh-2: confirmation of human FEN1 inhibitors; Potency, µM, most hits filed as inhibitors; FEN1 flap cleavage, TAMRA/BHQ2 fluorogenic DNA substrate; shares compounds with FEN1 inh-1; 79% of 880 active; AID 720498; further: nearly all actives have a fitted effect of over 60% in size
WRN helicase inh-2: WRN helicase inhibition, cherry-pick retest | shares compounds with WRN helicase inh-1 | WRN helicase DNA unwinding, fluorescence kinetic | Potency, µM (doses to about 57.1 µM), inactives show at the top dose activity, negative = inhibition, actives largely listed as inhibitors | 63% of 610 active | AID 720497; further: nearly all actives have a fitted effect of over 65% in size
TO DNA binding: DNA binding via thiazole orange displacement | Potency, µM (highest dose often 57.1 µM), inactives show top-dose activity change, negative = inhibition, most hits filed as inhibitors | thiazole orange DNA binding displacement, fluorescence | 10% of 610 active | shares compounds with WRN helicase inh-1;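 further: drop in dye fluorescence marks compound binding to DNA; on the % scale 0 is the no-effect control and ±100 the full control effect; nearly all actives have a fitted effect of over 60% in size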
BLM helicase inh: counter-screen for WRN helicase inhibitors: human BLM helicase inhibition | shares compounds with WRN helicase inh-1 | Recombinant BLM helicase DNA unwinding, red fluorescence | Potency, µM (doses to about 57.1 µM), inactives show at the top dose activity change, negative = inhibition, usual class: inhibitors | 60% of 610 active; further: nearly all actives have a fitted effect of over 60% in size
Active calls of the source: *; [ ] = dose if it differs, or a comment. Most compounds without a hit are left out; they make up all but 2.4% or so of the library. The call rests on the fitted dose curve; in most records, active means well fitted curve in the direction sought with a large enough effect; inconclusive means small, poorly fitted or top-dose-only effect, or another doubt; inactive means no such curve, though single readings can be large; an effect the other way counts as inactive or inconclusive. Potency means the concentration at half of the fitted maximal effect.

What do the screens show for `CCn1c(O)c(C=Nc2ccc(N3CCOCC3)cc2)c(=O)n(CC)c1=S`?
Pol beta inh: 18µM*; Pol eta inh-1: 71%; Pol kappa inh-1: -9%; POLI inh: 5%; WRN helicase inh-1: 13%; FEN1 inh-1: -12%

What do the screens show for `CS(=N)(=O)CC[C@@H](N)C(=O)O` (some centres undefined)?
Pol kappa inh-1: -4%[12 µM]

Results for CN1C(=O)/C(=C/C=C/c2ccco2)C(=O)NC1=S ?
Pol beta inh: inconclusive; Pol eta inh-1: 5.6µM*; Pol kappa inh-1: 25µM*; POLI inh: 10µM*; WRN helicase inh-1: 35µM*; FEN1 inh-1: 20µM*; TbPGK inh: 5.2µM*; WRN helicase inh-2: 15µM*; TO DNA binding: 31%; BLM helicase inh: 8.6µM*

What do the screens show for `On1ccccc1=S`?
Pol eta inh-1: 1%; Pol kappa inh-1: -6%; POLI inh: inconclusive; WRN helicase inh-1: 4%; FEN1 inh-1: inconclusive

What do the screens show for `CN(C(=O)Cc1ccc(Cl)c(Cl)c1)[C@H](CN1CCCC1)c1ccccc1`?
Pol kappa inh-1: 0%[19.4 µM]

Results for O=C1NC(=O)N(Cc2ccccc2)C(=O)/C1=C/N1CCCc2ccccc21 ?
Pol beta inh: -8%; Pol eta inh-1: -11%; Pol kappa inh-1: -66%; POLI inh: inconclusive; WRN helicase inh-1: -20%; FEN1 inh-1: inconclusive

Results for CC1(C)C(O)CC(=O)[C@]2(C)C1CC(=O)[C@]1(C)C2CC[C@@]2(C)C(c3ccoc3)OC(=O)C3O[C@@]321 (some centres undefined) ?
Pol kappa inh-1: -9%[60.1 µM]

What do the screens show for `Clc1c(Cl)c(Cl)c(Cl)c(Cl)c1Cl`?
Pol kappa inh-1: 17%[60.1 µM]

How did COc1ccc(CN2C(=O)NC(=O)/C(=C\c3ccco3)C2=O)cc1 do in these assays?
Pol beta inh: 13µM*; Pol eta inh-1: 8.9µM*; Pol kappa inh-1: 25µM*; POLI inh: inconclusive; WRN helicase inh-1: 22µM*; FEN1 inh-1: 28µM*; POLI cherry-pick: 27*; Pol eta inh-2: 27*; FEN1 inh-2: 76*; WRN helicase inh-2: 19µM*; TO DNA binding: -14%; BLM helicase inh: 8.6µM*

What do the screens show for `COc1cccc(OC)c1-c1nn2c(-c3n[nH]c4c3CCC4)nnc2s1`?
Pol kappa inh-1: 79µM*; POLI inh: 5µM*; FEN1 inh-1: inconclusive; POLI cherry-pick: inconclusive; Pol eta inh-2: inconclusive; FEN1 inh-2: inconclusive; WRN helicase inh-2: inconclusive; TO DNA binding: inconclusive; BLM helicase inh: inconclusive

Results for COc1cc(-c2nc3ccc(Cl)cn3c2Nc2ccc3c(c2)OCCO3)ccc1O ?
Pol beta inh: 1%; Pol eta inh-1: -26%; Pol kappa inh-1: -1%; POLI inh: inconclusive; FEN1 inh-1: -22%

How did Cc1ccc(-n2c(C)cc(/C=C3/C(=O)NC(=O)N(C)C3=O)c2C)cc1 do in these assays?
Pol beta inh: 5%; Pol eta inh-1: -3%; Pol kappa inh-1: -10%; POLI inh: inconclusive; WRN helicase inh-1: -3%; FEN1 inh-1: 3%

How did O=C1NC(=O)N(Cc2ccco2)C(=O)/C1=C/C=C/c1ccco1 do in these assays?
Pol beta inh: inconclusive; Pol eta inh-1: 4µM*; Pol kappa inh-1: 14µM*; POLI inh: inconclusive; WRN helicase inh-1: 20µM*; FEN1 inh-1: 25µM*; POLI cherry-pick: 6.7*; Pol eta inh-2: 4.8*; FEN1 inh-2: 43*; WRN helicase inh-2: 11µM*; TO DNA binding: -7%; BLM helicase inh: 6.1µM*

Results for O=C1NC(=O)N(Cc2ccc(F)cc2)C(=O)/C1=C\c1ccc([N+](=O)[O-])s1 ?
Pol beta inh: inconclusive; Pol eta inh-1: 28µM*; Pol kappa inh-1: 32µM*; POLI inh: 14µM*; WRN helicase inh-1: 40µM*; FEN1 inh-1: 25µM*; POLI cherry-pick: 42*; Pol eta inh-2: 17*; FEN1 inh-2: 6.7*; WRN helicase inh-2: 15µM*; TO DNA binding: 27µM*; BLM helicase inh: 19µM*
